Experimental data: PubChem BioAssay (NCI)
The panel holds about 79,000 compounds, 15% with a hit somewhere; the sample as a whole holds those more often. Calls of active or inactive are those of the source. No stated cut-off is given here; in the data, active means growth inhibition above about 70%; inactive means the rest.

Experiments:
[1] = NCI Yeast Anticancer Drug Screen. Data for the rad52 strain (AID 147);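 further: 0% = growth of vehicle-treated control cultures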; conditions: S. cerevisiae rad52 mutant growth inhibition, stronger effect = higher value
Method in brief: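 Growth of repair-deficient yeast cells was compared between compound-treated and vehicle-treated cultures to give percent inhibition.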

[2] = NCI Yeast Anticancer Drug Screen. Data for the wt1 strain (AID 149);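 further: 0% = growth of vehicle-treated wt1 cultures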; conditions: S. cerevisiae wt1 strain (SPY 50644) growth inhibition, stronger effect = higher value
Method in brief: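 The wt1 strain was treated with compounds, and growth was compared with vehicle-treated cultures to give inhibition.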

[3] = NCI Yeast Anticancer Drug Screen. Data for the rad50EPP+ strain (AID 151);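 further: 0% = growth of vehicle-treated control cultures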; conditions: S. cerevisiae rad50 mutant strain, stronger effect = higher value
Method in brief: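 Measured: growth inhibition of rad50EPP+ yeast. Reference: vehicle-treated controls. Screen uses strains with defined genetic alterations in DNA damage repair or cell cycle control.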

[4] = NCI Yeast Anticancer Drug Screen. Data for the mgt1 strain (AID 153); conditions: S. cerevisiae mgt1 mutant growth inhibition, stronger effect = higher value
Method in brief: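 Compounds were applied to mgt1 mutant yeast, and growth was then compared against vehicle-treated control cultures to give percent inhibition.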

[5] = NCI Yeast Anticancer Drug Screen. Data for the rad50 strain (AID 155);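 further: 0% = growth of vehicle-only cultures of the same strain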; conditions: S. cerevisiae rad50 strain growth inhibition, stronger effect = higher value
Method in brief: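 Cells are treated with compound, grown, and their growth is then scored against vehicle-only cultures of the same repair-deficient yeast strain.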

[6] = NCI Yeast Anticancer Drug Screen. Data for the mec2-1 strain (AID 157); conditions: S. cerevisiae mec2-1 strain, stronger effect = higher value
Method in brief: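 Compounds were applied to mec2-1 yeast cells. Their growth was then compared with that of vehicle-treated cultures to give growth inhibition.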

[7] = NCI Yeast Anticancer Drug Screen. Data for the rad14 strain (AID 159);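 further: 0% = growth of vehicle-treated control cultures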; conditions: S. cerevisiae rad14 strain growth inhibition, stronger effect = higher value
Method in brief: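 Readout: yeast growth inhibition, referenced to vehicle-only cultures. Strain bears a defined alteration in DNA damage repair.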

[8] = NCI Yeast Anticancer Drug Screen. Data for the sgs1 mgt1 strain (AID 161);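 further: 0% = growth of cultures given vehicle only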; conditions: S. cerevisiae sgs1 mgt1 strain, stronger effect = higher value
Method in brief: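 Growth of a repair-deficient yeast mutant was monitored after compound treatment and expressed as inhibition relative to vehicle-treated cultures.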

[9] = NCI Yeast Anticancer Drug Screen. Data for the CLN2oe strain (AID 163);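 further: 0% = growth of vehicle-only control cultures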; conditions: S. cerevisiae CLN2oe strain, stronger effect = higher value
Method in brief: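 Cells of an engineered yeast line with disturbed cell-cycle regulation are treated with compound. Inhibition of growth is then calculated relative to the vehicle-treated reference.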

[10] = NCI Yeast Anticancer Drug Screen. Data for the cln2 rad14 strain (AID 165);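 further: 0% = growth equal to vehicle treated cultures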; conditions: S. cerevisiae cln2 rad14 strain, stronger effect = higher value
Method in brief: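 Strain: cln2 rad14 yeast, altered in cell cycle control and DNA damage repair. Read-out: growth inhibition vs vehicle.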

[11] = NCI Yeast Anticancer Drug Screen. Data for the bub3 strain (AID 167); conditions: S. cerevisiae bub3 mutant strain, stronger effect = higher value
Method in brief: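 Part of a panel of yeast mutants defective in DNA damage repair or cell cycle regulation. Each strain is grown with compound, and inhibition is calculated relative to solvent-treated cultures.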

[12] = NCI Yeast Anticancer Drug Screen. Data for the wt2 strain (AID 169);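 further: 0% = growth of vehicle-treated yeast cultures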; conditions: S. cerevisiae wt2 strain growth inhibition, stronger effect = higher value
Method in brief: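 Growth of compound-treated yeast is measured and expressed as inhibition relative to vehicle-only controls.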

[13] = NCI Yeast Anticancer Drug Screen. Data for the mlh1 strain (AID 171);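 further: 0% = growth of vehicle-treated control cultures of the same strain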; conditions: S. cerevisiae mlh1 strain growth inhibition, stronger effect = higher value
Method in brief: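 Test agents were incubated with yeast bearing a defined DNA damage repair or cell cycle control alteration; values are growth inhibition normalised to vehicle-treated cultures.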

[14] = NCI Yeast Anticancer Drug Screen. Data for the mlh1 rad18 strain (AID 175); conditions: S. cerevisiae mlh1 rad18 strain growth inhibition, stronger effect = higher value
Method in brief: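 A repair-deficient yeast strain is exposed to test compound, and growth is scored relative to vehicle-treated controls.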

[15] = NCI Yeast Anticancer Drug Screen. Data for the rad18 strain (AID 177); conditions: S. cerevisiae rad18 mutant growth inhibition, stronger effect = higher value
Method in brief: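 DNA-repair-defective yeast; compound treatment; growth inhibition scored against vehicle.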

[16] = NCI Yeast Anticancer Drug Screen. Data for the sgs1 strain (AID 173);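 further: 0% = growth of vehicle-only control cultures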; conditions: S. cerevisiae sgs1 mutant, stronger effect = higher value
Method in brief: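 Strain with an altered DNA repair or cell cycle pathway exposed to compound. Growth then measured. Value = inhibition versus vehicle control.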

[17] = at 5.0 µM (retest, dose inferred, filed as 0.5)
[18] = at 50.0 µM (retest, dose inferred, filed as 5.0)

Measured: growth inhibition

Oc1ccc2ccccc2c1C(c1ccc(Cl)cc1)c1c(O)ccc2ccccc12
active: [1]; at 100.0 µM 84% | [2]; at 100.0 µM 84% | [4]; at 100.0 µM 88% | [5]; [17] 99% | [5]; [18] 99% | [5]; at 100.0 µM 89% | [6]; [17] 99% | [6]; [18] 99% | [6]; at 50.0 µM 83.9% | [6]; at 100.0 µM 84% | [7]; at 100.0 µM 84% | [8]; [18] 94% | [9]; at 33.0 µM 83% | [9]; at 100.0 µM 82% | [10]; [18] 95% | [10]; at 50.0 µM 76.8% | [11]; [18] 92% | [11]; at 50.0 µM 78.2% | [11]; at 100.0 µM 87% | [12]; at 100.0 µM 80% | [13]; at 100.0 µM 85% | [14]; [17] 99% | [14]; [18] 99% | [15]; at 100.0 µM 87%
inactive: [1]; at 1.2 µM -39% | [1]; at 3.7 µM -23% | [1]; at 11.0 µM -17% | [1]; at 33.0 µM 51% | [2]; at 1.2 µM 15% | [2]; at 3.7 µM -17% | [2]; at 11.0 µM 2% | [2]; at 33.0 µM 55% | [3]; at 1.2 µM -50% | [3]; at 3.7 µM -61% | [3]; at 11.0 µM -55% | [3]; at 33.0 µM -50% | [3]; at 100.0 µM -44% | [4]; at 1.2 µM -34% | [4]; at 3.7 µM -26% | [4]; at 11.0 µM -14% | [4]; at 33.0 µM 43% | [5]; at 1.2 µM -3% | [5]; at 3.7 µM 3% | [5]; at 11.0 µM 12% | [5]; at 33.0 µM 55% | [5]; at 50.0 µM 68.3% | [6]; at 1.2 µM -72% | [6]; at 3.7 µM -67% | [6]; at 11.0 µM -39% | [6]; at 33.0 µM 56% | [7]; at 1.2 µM -61% | [7]; at 3.7 µM -54% | [7]; at 11.0 µM -60% | [7]; at 33.0 µM -7% | [8]; [17] -2% | [8]; at 50.0 µM 19.4% | [9]; at 1.2 µM 0% | [9]; at 3.7 µM 5% | [9]; at 11.0 µM 21% | [10]; [17] 56% | [11]; at 1.2 µM -6% | [11]; at 3.7 µM -15% | [11]; [17] 29% | [11]; at 11.0 µM -1% | [11]; at 33.0 µM 39% | [12]; at 1.2 µM -22% | [12]; at 3.7 µM -36% | [12]; at 11.0 µM -20% | [12]; at 33.0 µM 16% | [13]; at 1.2 µM -41% | [13]; at 3.7 µM -25% | [13]; at 11.0 µM -32% | [13]; at 33.0 µM 26% | [14]; at 50.0 µM 54% | [15]; at 1.2 µM -30% | [15]; at 3.7 µM -8% | [15]; at 11.0 µM 2% | [15]; at 33.0 µM 50%

CC/C(=C(\c1ccccc1)c1ccc(OCCN(C)C)cc1)c1ccccc1
inactive: [1]; at 1.2 µM 15% | [1]; at 3.7 µM 11% | [1]; at 11.0 µM 38% | [2]; at 1.2 µM 8% | [2]; at 3.7 µM -8% | [2]; at 11.0 µM 22% | [2]; at 100.0 µM 50% | [3]; at 1.2 µM 12% | [3]; at 3.7 µM 2% | [3]; at 11.0 µM 1% | [4]; at 1.2 µM 7% | [4]; at 3.7 µM 8% | [5]; at 1.2 µM 9% | [5]; at 3.7 µM 21% | [5]; [17] 44% | [5]; at 11.0 µM 64% | [6]; at 1.2 µM -9% | [6]; at 3.7 µM -11% | [6]; [17] 46% | [6]; at 11.0 µM 46% | [7]; at 1.2 µM -26% | [7]; at 3.7 µM -9% | [8]; [17] -12% | [9]; at 1.2 µM 4% | [9]; at 3.7 µM 14% | [10]; [17] 30% | [11]; at 1.2 µM 5% | [11]; at 3.7 µM 10% | [11]; [17] 24% | [11]; at 11.0 µM 38% | [12]; at 1.2 µM -9% | [12]; at 3.7 µM -15% | [12]; at 11.0 µM 55% | [16]; at 1.2 µM 0% | [16]; at 3.7 µM 1% | [14]; [17] 46% | [14]; at 50.0 µM 40.4% | [15]; at 1.2 µM 13% | [15]; at 3.7 µM 12%
active: [1]; at 33.0 µM 98% | [1]; at 100.0 µM 98% | [2]; at 33.0 µM 98% | [3]; at 33.0 µM 97% | [3]; at 100.0 µM 97% | [4]; at 11.0 µM 94% | [4]; at 33.0 µM 98% | [4]; at 100.0 µM 97% | [5]; at 33.0 µM 98% | [5]; [18] 99% | [5]; at 50.0 µM 90% | [5]; at 100.0 µM 97% | [6]; at 33.0 µM 98% | [6]; [18] 99% | [6]; at 50.0 µM 93.4% | [6]; at 100.0 µM 97% | [7]; at 11.0 µM 89% | [7]; at 33.0 µM 97% | [7]; at 100.0 µM 96% | [8]; [18] 98% | [8]; at 50.0 µM 92.8% | [9]; at 11.0 µM 82% | [9]; at 33.0 µM 98% | [9]; at 100.0 µM 97% | [10]; [18] 99% | [10]; at 50.0 µM 92% | [11]; at 33.0 µM 98% | [11]; [18] 92% | [11]; at 50.0 µM 91.5% | [11]; at 100.0 µM 98% | [12]; at 33.0 µM 98% | [12]; at 100.0 µM 97% | [16]; at 11.0 µM 84% | [16]; at 33.0 µM 97% | [16]; at 100.0 µM 97% | [14]; [18] 99% | [15]; at 11.0 µM 71% | [15]; at 33.0 µM 98% | [15]; at 100.0 µM 98%
